These results are taken from PubChem BioAssay (NCATS).

Structures are written as SMILES. “And” between values parts separate entries of the source, which are not always exact repeats. Identical values can stand only once. Inconclusive results are not listed. A call without a number means that no potency is given here. The source made the active and inactive calls. Calls follow the shape of the dose curve; as a rule, active = well fitted curve in the direction sought with a large enough effect; inconclusive = small, poorly fitted or top-dose-only effect, or another doubt; inactive = no such curve, though single readings can be large; an effect the other way counts as inactive or inconclusive. Where a SMILES comes first, the peptide text is derived from it. [ ]: non-standard residue; d: D form. pGlu = O=C1CC[C@@H](C(=O)O)N1; Thz = O=C(O)[C@@H]1CSCN1

Chain of Parathyroid hormone/parathyroid hormone-related peptide receptor (Homo sapiens) (Q03431 whole entry, looked up): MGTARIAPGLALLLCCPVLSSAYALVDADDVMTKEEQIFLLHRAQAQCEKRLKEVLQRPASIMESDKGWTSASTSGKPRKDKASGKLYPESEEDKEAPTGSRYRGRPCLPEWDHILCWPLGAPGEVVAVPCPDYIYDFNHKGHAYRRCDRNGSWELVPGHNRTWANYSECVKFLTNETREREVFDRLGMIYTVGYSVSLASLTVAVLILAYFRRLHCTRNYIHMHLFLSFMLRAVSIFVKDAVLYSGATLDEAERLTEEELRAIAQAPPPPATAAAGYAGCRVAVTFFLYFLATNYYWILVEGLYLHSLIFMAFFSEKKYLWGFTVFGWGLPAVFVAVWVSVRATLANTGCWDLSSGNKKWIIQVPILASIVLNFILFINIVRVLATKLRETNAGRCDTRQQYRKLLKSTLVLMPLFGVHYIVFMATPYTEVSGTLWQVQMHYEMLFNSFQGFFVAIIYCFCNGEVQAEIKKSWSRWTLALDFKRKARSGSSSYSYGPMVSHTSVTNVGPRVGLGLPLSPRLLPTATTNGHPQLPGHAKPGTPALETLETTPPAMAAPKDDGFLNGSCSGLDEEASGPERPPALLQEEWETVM

System in one experiment: not listed separately
Kind of experiment: P-glycoprotein substrates identified in KB-8-5-11 adenocarcinoma cell line, qHTS therapeutic library screen (AID 1346987). Also: nearly all actives have a fitted effect of over 65% in size. Also: potency is read from the fitted curve at half-maximal effect. The following applies: KB-8-5-11 (P-gp overexpressing) viability, CellTiter-Glo, 72 h; series mostly up to 44.5 µM. The essentials:
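Human cervical adenocarcinoma KB-8-5-11 cells, selected in colchicine to over-express P-gp and assayed without it, were exposed for 72 h to titrated compounds. An ATP-based luminescent viability signal gave AC50.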
A general note: In qHTS, concentration-response curves come from the screen itself.
`CC(=O)[C@]1(O)Cc2c(O)c3c(c(O)c2[C@@H](O[C@H]2C[C@H](N)[C@H](O)[C@H](C)O2)C1)C(=O)c1c(O)cccc1C3=O`: the Potency is 5.17 µM (active) and 4.11 µM (active).

`CC1(C)[C@@H](O)CC[C@]2(C)[C@H]3C(=O)C=C4[C@@H]5C[C@@](C)(C(=O)O)CC[C@]5(C)CC[C@@]4(C)[C@]3(C)CC[C@@H]12`: the Potency entry was “inactive”.

As for `Nc1ccc(O)c(C(=O)O)c1`, the Potency entry was “inactive”.

For `CC(=O)O[C@H]1C[C@@]2(C)[C@@H](C[C@@H](O)[C@H]3[C@@]4(C)CC[C@@H](O)[C@@H](C)[C@@H]4CC[C@@]32C)/C1=C(\CCC=C(C)C)C(=O)O`, the Potency entry is “inactive”.

As to `CC(C(=O)O)c1ccc2c(c1)[nH]c1ccc(Cl)cc12` (centres undefined), the Potency entry was “inactive”.

As for `COc1cc(/C=C/C(=O)CC(=O)/C=C/c2ccc(O)c(OC)c2)ccc1O`, the Potency entry was “inactive”.

In the case of `CO[C@H]1C[C@@H]2CC[C@@H](C)[C@@](O)(O2)C(=O)C(=O)N2CCCC[C@H]2C(=O)O[C@H]([C@H](C)C[C@@H]2CC[C@@H](O)[C@H](OC)C2)CC(=O)[C@H](C)C=C(C)[C@@H](O)[C@@H](OC)C(=O)[C@H](C)C[C@H](C)/C=C/C=CC=C1C`, the Potency result was “inactive”.

Consider `C[S+](CC[C@H](N)C(=O)O)C[C@H]1O[C@@H](n2cnc3c(N)ncnc32)[C@H](O)[C@@H]1O` (some centres undefined), for which the Potency result was “inactive”.

Regarding `CC1(C)[C@@H](O[C@H]2O[C@H](C(=O)O)[C@@H](O)[C@H](O)[C@H]2O[C@@H]2O[C@H](C(=O)O)[C@@H](O)[C@H](O)[C@H]2O)CC[C@]2(C)[C@H]3C(=O)C=C4[C@@H]5C[C@@](C)(C(=O)O)CC[C@]5(C)CC[C@@]4(C)[C@]3(C)CC[C@@H]12`, the Potency entry is “inactive”.

With `CC1(C)S[C@@H]2[C@H](NC(=O)[C@H](NC(=O)N3CCN(S(C)(=O)=O)C3=O)c3ccccc3)C(=O)N2[C@H]1C(=O)O`, the Potency result was “inactive”.

For `CC1(C)S[C@@H]2[C@H](NC(=O)[C@H](N)c3ccc(O)cc3)C(=O)N2[C@H]1C(=O)O`, the Potency result is “inactive”.

As for `CC[C@H]1OC(=O)[C@H](C)C(=O)[C@H](C)[C@@H](O[C@@H]2O[C@H](C)C[C@H](N(C)C)[C@H]2O)[C@](C)(OC)C[C@@H](C)C(=O)[C@H](C)[C@H]2N(CCCCn3cnc(-c4cccnc4)c3)C(=O)O[C@]12C`, the Potency result is “inactive”.

As for `Cc1onc(-c2c(F)cccc2Cl)c1C(=O)N[C@@H]1C(=O)N2[C@@H]1SC(C)(C)[C@@H]2C(=O)O`, the Potency entry was “inactive”.

As to `O=C(O)COc1ccc(C(=O)c2cccs2)c(Cl)c1Cl`, the Potency result was “inactive”.

For the compound `COc1cc(/C=C/C(=O)N2CCN(CC(=O)N3CCCC3)CC2)cc(OC)c1OC`, the Potency entry is “inactive”.

Regarding `C=C(Nc1ccc(OCC)cc1)Nc1ccc(OCC)cc1`, the Potency result was “inactive”.

Take `C=CCN1C(=O)C(CC(C)C)NC1=S` (centres undefined): the Potency entry was “inactive”.

With `COC(=O)[C@H]1[C@H]2C[C@@H]3c4[nH]c5cc(OC)ccc5c4CCN3C[C@H]2C[C@@H](OC(=O)/C=C/c2cc(OC)c(OC)c(OC)c2)[C@@H]1OC`, the Potency result was “inactive”.

For `O=C(O)[C@H](O)[C@@H](O)[C@H](O)[C@H](O)CO`, the Potency entry was “inactive”.

As to `CCCCCC[C@@H](O)C/C=C\CCCCCCCC(=O)O`, the Potency result was “inactive”.

As for `CN1[C@@H]2CC[C@H]1CC(OC(=O)C(CO)c1ccccc1)C2` (some centres undefined), the Potency result is “inactive”.

On to `CC[C@H]1OC(=O)[C@H](C)[C@@H](O[C@H]2C[C@@](C)(OC)[C@@H](O)[C@H](C)O2)[C@H](C)[C@@H](O[C@@H]2O[C@H](C)C[C@H](N(C)C)[C@H]2O)[C@](C)(O)C[C@@H](C)C(=O)[C@H](C)[C@@H](O)[C@]1(C)O`, for which the Potency entry was “inactive”.

On to `O=C(O)[C@H](CC(=O)N1C[C@H]2CCCC[C@H]2C1)Cc1ccccc1`, for which the Potency entry is “inactive”.

Take `CC1(C)C[C@@H]1C(=O)N/C(=C\CCCCSC[C@H](N)C(=O)O)C(=O)O`: the Potency result was “inactive”.

Regarding `COc1cc(CNC(=O)CCCC/C=C/C(C)C)ccc1O`, the Potency entry is “inactive”.

In the case of `CN1[C@@H]2CC[C@H]1CC(OC(c1ccccc1)c1ccccc1)C2` (some centres undefined), the Potency result was “inactive”.

As for `O=C(O)Cc1ccc(-c2ccccc2)cc1`, the Potency entry was “inactive”.

Turning to `O=C1CC[C@@H](C(=O)N2CSC[C@H]2C(=O)O)N1` ([pGlu]-[Thz]-OH), the Potency entry is “inactive”.

In the case of `C[C@H](O)[C@H](O)[C@H]1CNc2nc(N)[nH]c(=O)c2N1`, the Potency entry is “inactive”.

For `CCCCC[C@H](O)/C=C/[C@@H]1[C@@H](C/C=C\CCCC(=O)O)[C@@H](O)C[C@H]1O`, the Potency result is “inactive”.

System in the next experiment: not listed separately
Kind of experiment: NS1 protein of Zika virus - qHTS assay to identify small molecule inhibitors in human HEK 293 cells (AID 1347053). Also: nearly all actives have a fitted effect of over 55% in size. The note with it: HEK293 ZIKV MR766 infection, NS1 TR-FRET, 24 h; series mostly up to 46.1 µM. The method in brief: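 In this cell-based screen, HEK 293 cultures received compound for one hour before Zika MR766 at MOI = 0.5. NS1 was quantified 24 hours later by TR-FRET, normalized to virus-free wells and infected wells.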
In the case of `Nc1ccc(O)c(C(=O)O)c1`, the Potency entry is “inactive”.

Turning to `CC(C(=O)O)c1ccc2c(c1)[nH]c1ccc(Cl)cc12` (centres undefined), the Potency result is “inactive”.

For `CN1CCN(c2cc3c(nn2)Oc2ccccc2N3C)CC1`, the Potency entry is “inactive”.

On to `O=C(O)Cc1ccc(-c2ccccc2)cc1`, for which the Potency entry is “inactive”.

Another experiment addresses Parathyroid hormone/parathyroid hormone-related peptide receptor (Homo sapiens) (UniProt Q03431). The experiment is described as follows: qHTS for PTHR1 Agonists: Optimization Screen against the NCGC LOPAC library (AID 1347079). The following applies: HEK293 GP2 PTHR1 GloSensor cAMP luminescence, 1 h; series mostly up to 57.1 µM. The method in brief: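 Signal increase flags agonism. GP2 cells, derived from HEK-293, express human PTHR1 and a GloSensor cAMP construct.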
With `CNCC[C@H](Oc1ccc(C(F)(F)F)cc1)c1ccccc1`, the Potency result is “inactive”.

Consider `Ic1ccc(N2CCN(Cc3c[nH]c4ncccc34)CC2)cc1`, for which the Potency entry is “inactive”.

On to `C=CC(=O)c1ccc(CCCCCC)cc1`, for which the Potency entry is “inactive”.

System in a further experiment: not listed separately
Kind of experiment: qHTS of pediatric cancer cell lines to identify multiple opportunities for drug repurposing: Primary screen for TC32 cells (AID 1347089). Also: nearly all actives have a fitted effect of over 60% in size. Also: potency is read from the fitted curve at half-maximal effect. The following applies: TC32 Ewing sarcoma viability, CellTiter-Glo luminescence, 48 h; series mostly up to 45.8 µM. The essentials:
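In the primary qHTS, MIPE compounds were tested at 11 concentrations (0.78 nM to 46 µM) and NPC compounds at 8 (0.59 nM to 46 µM) on TC32 cells for 48 h. CellTiter-Glo luminescence gave viability.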
As for `Nc1ccc(O)c(C(=O)O)c1`, the Potency entry is “inactive”.

For the compound `CC(C(=O)O)c1ccc2c(c1)[nH]c1ccc(Cl)cc12` (centres undefined), the Potency entry is “inactive”.

In the case of `COC(=O)c1nc(Cl)c(Cl)nc1N`, the Potency was 3.33 µM (active).

`CN1CCN(c2cc3c(nn2)Oc2ccccc2N3C)CC1`: the Potency result is “inactive”.

For `O=Cc1ccc(O)c(O)c1O`, the Potency entry was “inactive”.

Regarding `O=C(O)Cc1ccc(-c2ccccc2)cc1`, the Potency result is “inactive”.

With `N=C1N=C(N)c2cc3ccccc3cc21`, the Potency result is “inactive”.
